Source: PubChem BioAssay AID1159580 (chemical genetic matrix, 2015)
Out of some 5,500 compounds screened, about 2,000 (36%) were called active. Inconclusive results (about 18%) are left out. Rule as the data show it: active = normalized growth mostly below about 0.91 (no sharp cut-off); inconclusive = no clear call, values can overlap the other calls; inactive = mostly above about 0.92. The list shows a part of the results.

Test: chemical genetic growth profiling, strain panel (AID 1159580);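 also: tested at 20 µM; growth read once vehicle control cultures reached saturation at 30 °C; 1 = growth at the plate median or of vehicle wells; lower values mean less growth of the strain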
Details: growth OD

Measured: normalized growth

O=C(c1ccccc1)c1ccc2n1CCC2C(=O)O (stereo not drawn)
inactive: S. cerevisiae deletion strains, locus YKL009W, strain mrt4, active compounds read low 0.962 | S. cerevisiae deletion strains, locus YKL068W, active compounds read low 0.979 | S. cerevisiae deletion strains, locus YKL085W, strain MDH1 (second series), active compounds read low 0.99 | S. cerevisiae deletion strains, locus YKL085W, strain MDH1, active compounds read low 0.99 | S. cerevisiae deletion strains, locus YKL160W, strain elf1, active compounds read low 1.03 | S. cerevisiae deletion strains, locus YKL190W, strain CNB1, active compounds read low 0.999 | S. cerevisiae deletion strains, locus YKR001C, strain vps1, active compounds read low 0.98 | S. cerevisiae deletion strains, locus YKR026C, strain gcn3, active compounds read low 1 | S. cerevisiae deletion strains, locus YKR091W, strain srl3, active compounds read low 0.961 | S. cerevisiae deletion strains, locus YLL001W, strain dnm1, active compounds read low 1.01 | S. cerevisiae deletion strains, locus YLL026W, active compounds read low 0.999 | S. cerevisiae deletion strains, locus YLL041C, strain sdh2, active compounds read low 0.995 | S. cerevisiae deletion strains, locus YLR027C, strain aat2, active compounds read low 0.99 | S. cerevisiae deletion strains, locus YLR039C, strain RIC1, active compounds read low 1 | S. cerevisiae deletion strains, locus YLR058C, strain SHM2, active compounds read low 1 | S. cerevisiae deletion strains, locus YLR102C, strain apc9, active compounds read low 0.974 | S. cerevisiae deletion strains, locus YLR113W, strain HOG1, active compounds read low 1.01 | S. cerevisiae deletion strains, locus YLR221C, strain rsa3, active compounds read low 1.01 | S. cerevisiae deletion strains, locus YLR258W, strain gsy2, active compounds read low 0.985 | S. cerevisiae deletion strains, locus YLR262C, strain YPT6 (second series), active compounds read low 0.996 | S. cerevisiae deletion strains, locus YLR262C, strain YPT6, active compounds read low 0.965 | S. cerevisiae deletion strains, locus YLR268W, strain sec22, active compounds read low 0.97 | S. cerevisiae deletion strains, locus YLR320W, strain mms22, active compounds read low 0.966 | S. cerevisiae deletion strains, locus YLR330W, strain CHS5, active compounds read low 0.989 | S. cerevisiae deletion strains, locus YLR342W, strain FKS1 (second series), active compounds read low 0.998 | S. cerevisiae deletion strains, locus YLR342W, strain FKS1, active compounds read low 1 | S. cerevisiae deletion strains, locus YLR357W, strain rsc2, active compounds read low 1.02 | S. cerevisiae deletion strains, locus YLR370C, strain arc18, active compounds read low 1.01 | S. cerevisiae deletion strains, locus YLR371W, strain rom2, active compounds read low 0.962 | S. cerevisiae deletion strains, locus YLR384C, strain iki3, active compounds read low 0.998 | S. cerevisiae deletion strains, locus YLR418C, strain cdc73, active compounds read low 0.987 | S. cerevisiae deletion strains, locus YML016C, strain PPZ1, active compounds read low 0.998 | S. cerevisiae deletion strains, locus YML032C, strain rad52, active compounds read low 0.991 | S. cerevisiae deletion strains, locus YML120C, strain ndi1, active compounds read low 1.01 | S. cerevisiae deletion strains, locus YML124C, strain tub3, active compounds read low 0.982 | S. cerevisiae deletion strains, locus YMR058W, strain fet3, active compounds read low 0.978 | S. cerevisiae deletion strains, locus YMR078C, strain ctf18, active compounds read low 0.968 | S. cerevisiae deletion strains, locus YMR125W, strain sto1, active compounds read low 1.01 | S. cerevisiae deletion strains, locus YMR129W, active compounds read low 0.995 | S. cerevisiae deletion strains, locus YMR205C, strain PFK2, active compounds read low 1.01 | S. cerevisiae deletion strains, locus YMR223W, strain ubp8, active compounds read low 0.972 | S. cerevisiae deletion strains, locus YMR231W, strain pep5, active compounds read low 1 | S. cerevisiae deletion strains, locus YMR307W, strain GAS1, active compounds read low 0.985 | S. cerevisiae deletion strains, locus YNL067W, strain RPL9B, active compounds read low 1.02 | S. cerevisiae deletion strains, locus YNL071W, strain lat1, active compounds read low 0.977 | S. cerevisiae deletion strains, locus YNL128W, strain TEP1, active compounds read low 0.996 | S. cerevisiae deletion strains, locus YNL153C, strain GIM3, active compounds read low 0.998 | S. cerevisiae deletion strains, locus YNL175C, strain NOP13, active compounds read low 1 | S. cerevisiae deletion strains, locus YNL183C, strain NPR1, active compounds read low 0.973 | S. cerevisiae deletion strains, locus YNL197C, strain WHI3, active compounds read low 1.01 | S. cerevisiae deletion strains, locus YNL209W, strain ssb2, active compounds read low 0.985 | S. cerevisiae deletion strains, locus YNL224C, strain SQS1, active compounds read low 1.01 | S. cerevisiae deletion strains, locus YNL233W, strain BNI4, active compounds read low 1.03 | S. cerevisiae deletion strains, locus YNL248C, strain rpa49, active compounds read low 0.968 | S. cerevisiae deletion strains, locus YNL250W, strain rad50, active compounds read low 0.986 | S. cerevisiae deletion strains, locus YNL271C, strain bni1, active compounds read low 0.96 | S. cerevisiae deletion strains, locus YNL298W, strain CLA4, active compounds read low 0.969 | S. cerevisiae deletion strains, locus YNL307C, strain MCK1, active compounds read low 0.976 | S. cerevisiae deletion strains, locus YNL322C, strain KRE1 (second series), active compounds read low 0.982 | S. cerevisiae deletion strains, locus YNL322C, strain KRE1, active compounds read low 1.01 | S. cerevisiae deletion strains, locus YNR049C, strain mso1, active compounds read low 0.983 | S. cerevisiae deletion strains, locus YNR052C, strain pop2, active compounds read low 0.97 | S. cerevisiae deletion strains, locus YOL006C, strain TOP1, active compounds read low 1.05 | S. cerevisiae deletion strains, locus YOL012C, strain htz1 0.945 | S. cerevisiae deletion strains, locus YOL147C, strain pex11, active compounds read low 0.982 | S. cerevisiae deletion strains, locus YOR001W, strain rrp6, active compounds read low 1.01 | S. cerevisiae deletion strains, locus YOR061W, strain CKA2, active compounds read low 0.997 | S. cerevisiae deletion strains, locus YOR069W, strain VPS5, active compounds read low 0.994 | S. cerevisiae deletion strains, locus YOR070C, strain gyp1, active compounds read low 1 | S. cerevisiae deletion strains, locus YOR080W, strain dia2, active compounds read low 1.01 | S. cerevisiae deletion strains, locus YOR083W, strain WHI5 (second series), active compounds read low 1.03 | S. cerevisiae deletion strains, locus YOR083W, strain WHI5, active compounds read low 1.04 | S. cerevisiae deletion strains, locus YOR106W, strain vam3, active compounds read low 1.03 | S. cerevisiae deletion strains, locus YOR136W, strain idh2, active compounds read low 0.971 | S. cerevisiae deletion strains, locus YOR144C, strain elg1, active compounds read low 0.982 | S. cerevisiae deletion strains, locus YOR184W, strain ser1, active compounds read low 0.964 | S. cerevisiae deletion strains, locus YOR231W, strain MKK1, active compounds read low 1.02 | S. cerevisiae deletion strains, locus YOR265W, strain rbl2, active compounds read low 1 | S. cerevisiae deletion strains, locus YOR270C, strain vph1, active compounds read low 0.972 | S. cerevisiae deletion strains, locus YOR290C, strain snf2, active compounds read low 0.962 | S. cerevisiae deletion strains, locus YOR316C, strain cot1, active compounds read low 0.956 | S. cerevisiae deletion strains, locus YPL051W, strain arl3, active compounds read low 1.04 | S. cerevisiae deletion strains, locus YPL055C, strain LGE1, active compounds read low 1.02 | S. cerevisiae deletion strains, locus YPL078C, strain atp4, active compounds read low 1.01 | S. cerevisiae deletion strains, locus YPL106C, strain sse1, active compounds read low 0.978 | S. cerevisiae deletion strains, locus YPL240C, strain hsp82, active compounds read low 1 | S. cerevisiae deletion strains, locus YPL256C, strain CLN2, active compounds read low 1.01 | S. cerevisiae deletion strains, locus YPR119W, strain clb2, active compounds read low 0.961 | S. cerevisiae deletion strains, locus YPR141C, strain kar3, active compounds read low 0.977 | S. cerevisiae deletion strains, locus YPR163C, strain tif3, active compounds read low 0.978 | S. cerevisiae deletion strains, locus YPR167C, strain met16, active compounds read low 0.976 | S. cerevisiae deletion strains, strain wtn01, active compounds read low 0.985 | S. cerevisiae strains, strain wild type, active compounds read low 1
